Measured values from the supplement of paper PMC3724861.
This is one part of a sample in which hits are shown more often than they occur. The hit rate among all sequences tested is not known here.

tested on: T1, Caupolican (Caup) homeodomain DNA-binding domain; assay: PBM E-score (8-mer, recovered from the published 9-mer minima) (E-score (dimensionless, -0.5 to 0.5)); Drosophila protein; higher = stronger relative binding preference, active = 0.31 or more
T1 sequence: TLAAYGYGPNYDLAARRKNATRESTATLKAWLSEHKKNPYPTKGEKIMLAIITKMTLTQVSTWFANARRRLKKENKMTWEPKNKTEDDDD
Summary of the method: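 Caup's homeodomain DNA-binding domain (residues 214-303) was produced by in vitro transcription and translation and applied at 100 nM to custom-designed protein binding microarrays. Each value is an enrichment score giving relative binding preference for a short DNA word; higher means stronger. Published 9-mer scores were the minimum of their two constituent 8-mer scores, and the 8-mer values were recovered from those minima. A cutoff of 0.31 marks candidate binding sequences.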

PBM E-score, active:
AACCATGT 0.347
CATGTAGC 0.332
ATGTACTG 0.339
TCATGTAA 0.427
ATACATAC 0.332
AATGTTGT 0.368
CACATGTC 0.387
AACACGGT 0.351
CATGTCCA 0.384
ACAAGCAA 0.341
AATACACA 0.311
AATGACAA 0.346
ACATGTTA 0.452
TAACATGA 0.424
ATACATAA 0.348
ATACACAT 0.311
CTTGTATA 0.353
GTACTACA 0.376
GTAAACAA 0.321
CTTGTATC 0.34

PBM E-score, inactive:
ATACCAGC -0.0192
ACTTGTCC 0.237
GGGTACTA 0.152
CTGTGAAG -0.0616
AAAGCCGA -0.139
ACTGACCC -0.14
ATTATGTG 0.197
CATGTCCG 0.303
GACTCAAC 0.0307
AAAGTGGT 0.0391
GACACGGA 0.286
AGTTGGTG -0.0391
ATGAAAAA 0.0536
AATGTAGG 0.116
GACTACAA 0.222
GTTTCAAA 0.0987
GGCAGAGA -0.188
AAGGCTCA -0.107
ACTGTATA 0.143
CGACCTCC -0.138
TAGATGGA 0.0256
ACACGGAA 0.291
TCGGCAAA -0.0466
CCTGTTCC 0.0821
CTTGTCTA 0.281
ACAAATCC 0.179
ACACAGCT 0.109
AGCTTCCC -0.188
ACTGTACC 0.107
GTAACGTA 0.198
CGTCGACA 0.116
CAACGCAA 0.0313
ATATGATG 0.183
TATACAGA 0.217
AAATGTAA 0.277
ACCAGTGC -0.019
AATACAAT 0.226
ACCCAACT -0.0182
CGGTTGTC 0.185
AGTGCGGA -0.0562
CAGAACAC 0.215
ATCCAGAC -0.00977
AAGTGGAC -0.00011
AATATTGG 0.0704
GATGTTTA 0.247
CGGGAACA 0.176
AACACATC 0.202
AGCGCGGC -0.184
CCAACAAG 0.196
GACTTACC -0.0473
AAACAACT 0.246
AAGGTACC -0.127
GTCATTTA 0.184
AGTACCAG 0.0977
AACAATGA 0.244
AACAAGTC 0.278
CCTTGTGC 0.0734
CTGAAATA 0.0494
ACGAACAA 0.298
CAATGACA 0.293
CGAATAGA 0.0132
ATACATTA 0.219
GCCTGTAA 0.09
ATTGTCAC 0.224
AGATGTCC 0.234
CGTCTAAG -0.13
GCTACAAC 0.169
GAAGTGAC 0.0523
CACATGGC -0.0837
ATCTCCCC -0.153
CCTGTAAC 0.176
GACCGTTA 0.0165
AGTGACGC -0.155
ACTACACT 0.242
GATGCCCA -0.0463
ACATCGCT 0.178
